Pf growth 96h – P. falciparum growth inhibition at 96 hour, primary screen for plastid delayed-death inhibitors | P. falciparum luciferase reporter growth, 96 h | Potency, µM (doses to about 28.7 µM), most hits filed as inhibitors | 6.9% of 320,000 active | AID 504834
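P. falciparum expressing integrated firefly luciferase grown in erythrocytes (2% hematocrit, 0.05% parasitemia final) with compounds for 96 hours at 37 C, 5% CO2. Growth inhibition read as loss of luminescence after adding luciferase detection reagent.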
Pf growth 48h – P. falciparum growth inhibition at 48 hours (one generation); P. falciparum luciferase growth in erythrocytes, 48 h; Potency, µM (series often up to 28.7 µM), usual class: inhibitors; 5.9% of 310,000 active
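Luciferase-expressing P. falciparum in infected erythrocytes (2% hematocrit, 0.1% parasitemia final) in RPMI 1640/0.5% Albumax were exposed to compound for 48 hours at 37 C, 5% CO2; growth read as luminescence.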
SARS PLpro yeast – blocks SARS-CoV papain-like protease in a yeast assay; AID 485353; Potency, µM (series often up to 32.9 µM), actives largely listed as activators; S. cerevisiae expressing SARS-CoV PLpro, growth rescue; 0.19% of 330,000 active; calls by dose curve; note: nearly all actives have a fitted effect of over 55% in size
AMA1 RON2 block – disrupts binding of P. falciparum AMA1 to RON2; Potency, µM (titrated, usually from 58.2 µM), hits mostly inhibitors; AlphaScreen AMA1-biotinylated RON2 peptide binding; AID 720542; 0.2% of 360,000 active; note: nearly all actives have a fitted effect of over 45% in size
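AMA1 (3D7) with his tag at 25 nM final met compounds first, then biotinylated RON2 peptide at 25 nM; detection used donor plus acceptor beads, 10 µg/mL apiece, read by AlphaScreen after 30 min at room temperature.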
A number is an active result; – = inactive; ? = inconclusive; · = no result shown; [ ] = another dose, or the depositor's remark. Most compounds without a hit are left out; they make up all but 9.4% or so of the library. Unless noted, calls come from the whole dose curve; as a rule, active = well fitted curve in the direction sought with a large enough effect; inconclusive = small, poorly fitted or top-dose-only effect, or another doubt; inactive = no such curve, though single readings can be large; an effect the other way counts as inactive or inconclusive.

SMILES | Pf growth 96h | Pf growth 48h | SARS PLpro yeast | AMA1 RON2 block
CC(C)(C)C1CCNC(=O)CC1 (stereo not drawn) | · | · | · | –
c1ccc(-c2cncnc2)nc1 | – | – | – | –
COc1cccc(S(=O)(=O)NCc2ccc(C(=O)Nc3cccc(Cl)c3)cc2)c1 | 9.28µM | · | – | –
Cc1cccc(-c2cnn(-c3cccc([N+](=O)[O-])c3)c2N)c1 | – | – | – | –
COc1ccc(OC)c(NC(=O)CSc2nncc3ccc(OC)c(OC)c23)c1 | 9.3µM | ? | – | –
CC(=O)Nc1ccc(C(=O)Nc2ccncc2)cc1 | – | – | – | –
Cc1ccc(C)c(Nc2cc(C)nc3ncnn23)c1 | ? | – | – | –
Cc1cc2nc(/C=C/c3nc4cc(C)c(C)cc4[nH]3)[nH]c2cc1C | 0.33µM | 0.47µM | – | –
O=C(Oc1ccccc1)N1CCOCC1 | ? | – | – | –
CCS(=O)(=O)n1nc(-c2ccccc2)cc1N | 1.31µM | · | – | –
CC(C)(C)N(CC#CCC1(O)c2ccccc2-c2ccccc21)CCO | 11.7µM | ? | – | –
O=C(CCCN1C(=O)c2ccccc2C1=O)Nc1c2c(nc3c1CCC3)CCC2 | 0.47µM | ? | – | –
Oc1c(Br)cc(Br)cc1CN1CCN(Cc2ccccc2)CC1 | · | 1.9µM | – | ?
Cc1ccc(C)c(CN2C(=O)C3CCCN3c3ccc(C#N)cc32)c1 (stereo not drawn) | 9.28µM | ? | – | –
CN(C)c1ccc(C(=O)Nc2nnc(C3=COCCO3)o2)cc1 | – | – | – | –
COc1ccc(S(=O)(=O)N2CCOCC2)cc1NC(=O)Cc1c(Cl)cccc1Cl | 8.28µM | ? | – | –
C=CCN(c1ccccc1OC)S(=O)(=O)c1cccc(C(=O)NCc2cccs2)c1 | 11.7µM | 11.7µM | – | –
CCOC(=O)N1CCN(Cc2cn3ccccc3n2)CC1 | – | – | – | –
COc1cccc(CNc2nc(-c3cccnc3)nc3ccccc23)c1 | ? | – | – | –
CCCCN(C)C(=S)Nc1ccc2nc3n(c(=O)c2c1)CCCCC3 | – | – | – | –
Oc1ccc(Cl)cc1CNc1ccccn1 | 10µM | ? | – | –
CCOC(=O)CCC(=O)Nc1cc(S(=O)(=O)N2CCOCC2)ccc1N1CCCCC1 | – | – | – | –
COc1ccc(N=Cc2c(O)cc(C)oc2=O)cc1 | –[1.15 µM] | –[1.15 µM] | – | –
Cc1ccc(C(=O)SC2=NCCS2)cc1 | 9.3µM | – | – | –
COc1ccc(Nc2cc(C)c3ccc(O)cc3n2)cc1 | ? | 0.37µM | – | –
SMILES | Pf growth 96h | Pf growth 48h | SARS PLpro yeast | AMA1 RON2 block
Clc1ccc(OCc2nc(-c3ccccn3)n[nH]2)cc1 | · | – | – | –
CCOC(=O)Cn1c(=O)c2c(nc3n2CCN3Cc2ccccc2)n(C)c1=O | –[5.75 µM] | – | – | –
Cc1[nH]c(=O)[nH]c(=O)c1/C=N/NC(=O)[C@@H](N)CC(C)C | ? | 5.2µM | – | –
CC(C)(C)OC(=O)NCCCC[C@H](NC(=O)c1nc[nH]c1C(=O)NC(c1ccccc1)c1ccccc1)C(=O)OC(C)(C)C | 2.1µM | 3.7µM | – | –
CN(Cc1ccccc1)C(=O)CN1C(=O)NC2(CCCCCCC2)C1=O | ? | 9.3µM | – | –
O=c1ccc2ccc(Oc3ccc([N+](=O)[O-])cc3[N+](=O)[O-])cc2o1 | – | – | – | ·
CCN(C(=O)COC(=O)c1c2c(nc3ccccc13)CCC2)c1c(N)n(Cc2ccccc2)c(=O)[nH]c1=O | · | · | · | –
CCCCCCCNC(=O)C1(CC2CC(c3cccc(Br)c3)=NO2)CCN(C(=O)c2ccccc2)CC1 (stereo not drawn) | ? | 13.1µM | – | –
Cn1cc(C(c2ccccc2OCC(=O)O)c2cn(C)c3ccccc23)c2ccccc21 | 5.2µM | – | – | –
CN(C)S(=O)(=O)c1ccc(N2CCCC2)c(C(=O)NC(c2ccccc2)c2ccccc2)c1 | · | 0.83µM | – | –
